Hit rate of the full screen: of about 310,000 compounds, about 14,000 (4.5%) showed an effect of 50% or more. The effect is printed as a negative number. The list comes from a sample in which strong results are over-represented; it also holds similar structures and randomly drawn compounds.
Biological target: human ether-à-go-go-related gene (hERG) potassium channel (human, UniProt Q12809)
Experiment: primary screen, population patch clamp on CHO cells stably expressing hERG; higher = less effect of the substance
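Further: peak tail current of the secondary pulse compared with the same well before compound.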

Chain of human ether-à-go-go-related gene (hERG) potassium channel (Q12809 whole entry, looked up): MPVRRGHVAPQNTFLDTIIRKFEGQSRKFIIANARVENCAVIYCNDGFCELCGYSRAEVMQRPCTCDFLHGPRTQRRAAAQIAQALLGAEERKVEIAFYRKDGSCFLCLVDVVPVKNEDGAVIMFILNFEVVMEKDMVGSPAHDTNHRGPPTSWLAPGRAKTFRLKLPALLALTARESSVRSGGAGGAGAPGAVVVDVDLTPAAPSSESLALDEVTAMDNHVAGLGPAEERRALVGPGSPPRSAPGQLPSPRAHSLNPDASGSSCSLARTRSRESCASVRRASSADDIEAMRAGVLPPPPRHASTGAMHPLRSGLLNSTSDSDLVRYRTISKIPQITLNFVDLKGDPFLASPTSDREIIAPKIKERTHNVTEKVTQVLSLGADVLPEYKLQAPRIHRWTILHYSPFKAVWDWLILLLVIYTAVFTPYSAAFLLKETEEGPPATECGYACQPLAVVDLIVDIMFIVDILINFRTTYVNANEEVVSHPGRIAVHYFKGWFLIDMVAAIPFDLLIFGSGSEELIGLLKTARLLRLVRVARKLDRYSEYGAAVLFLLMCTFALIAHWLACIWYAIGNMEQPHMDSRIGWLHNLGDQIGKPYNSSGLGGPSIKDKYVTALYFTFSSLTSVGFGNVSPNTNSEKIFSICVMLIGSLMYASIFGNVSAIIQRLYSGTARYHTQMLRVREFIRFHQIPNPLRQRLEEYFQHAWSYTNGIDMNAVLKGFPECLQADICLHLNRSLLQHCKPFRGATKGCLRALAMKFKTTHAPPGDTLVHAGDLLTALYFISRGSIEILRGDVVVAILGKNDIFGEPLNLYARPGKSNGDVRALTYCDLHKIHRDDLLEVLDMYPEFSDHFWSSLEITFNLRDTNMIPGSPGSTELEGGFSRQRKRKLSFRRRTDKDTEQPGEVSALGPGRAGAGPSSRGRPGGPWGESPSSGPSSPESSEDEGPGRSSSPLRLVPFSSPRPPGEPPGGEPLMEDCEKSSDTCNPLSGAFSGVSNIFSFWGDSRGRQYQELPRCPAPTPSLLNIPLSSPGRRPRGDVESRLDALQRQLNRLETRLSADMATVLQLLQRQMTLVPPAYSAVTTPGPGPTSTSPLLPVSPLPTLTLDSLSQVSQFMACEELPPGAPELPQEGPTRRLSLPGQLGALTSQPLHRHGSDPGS

Question: For `CCOc1ccccc1NC(=O)COc1ccc(S(=O)(=O)N2CCCC2)cc1`, which “hERG current change (%, negative = inhibition) at 10uM” value is on record?
Answer: The value was -4.32%.

Question: For `COc1ccc2c(C)c(CC(=O)N3C[C@H]4C[C@@H](C3)c3cccc(=O)n3C4)c(=O)oc2c1`, which “hERG current change (%, negative = inhibition) at 10uM” value is on record?
Answer: Its value is -32.4%.

Question: With `Brc1c(CSc2nc3ccccc3s2)nc2ncccn12` as the molecule, how does the “hERG current change (%, negative = inhibition) at 10uM” value read?
Answer: Its value is -69.7%.

Question: For `CCC1c2ccc(C)n2CCN1C(=O)Nc1ccccc1OC` (stereo not shown), which “hERG current change (%, negative = inhibition) at 10uM” value is on record?
Answer: The value was 9.92%.

Question: For `S=C(NC1CC1)N1CCN(c2ccc(Cl)cc2)CC1`, which “hERG current change (%, negative = inhibition) at 10uM” value is on record?
Answer: The value was 1.76%.

Question: Which “hERG current change (%, negative = inhibition) at 10uM” value does the source give for `CCOC(=O)C(Cc1ccc(OC)c([N+](=O)[O-])c1)NC(=O)CCC(=O)Nc1ccc(C)cc1` (stereo not shown) here?
Answer: Its value is -26.2%.

Question: For `Cc1ccc(NC(=S)N(CCCN(C)C)Cc2cc3cc4c(cc3[nH]c2=O)OCO4)cc1`, which “hERG current change (%, negative = inhibition) at 10uM” value is on record?
Answer: The value was -41.7%.

Question: Which “hERG current change (%, negative = inhibition) at 10uM” value does the source give for `CCc1ccccc1NC(=O)C/C(C)=N/NC(=O)COc1ccccc1C` here?
Answer: Its value is 9.02%.

Question: `COc1ccc(NC(=S)N2CCC(C(=O)c3ccc(C)cc3)CC2)cc1` was tested. Which “hERG current change (%, negative = inhibition) at 10uM” value did it give?
Answer: Its value is -21.9%.

Question: For `Cn1nc(C(=O)NCc2ccc(F)cc2)c2c1-c1ccccc1S(=O)(=O)C2`, which “hERG current change (%, negative = inhibition) at 10uM” value is on record?
Answer: The value was -44.9%.

Question: Which “hERG current change (%, negative = inhibition) at 10uM” value does the source give for `COc1ccc(C2=Nc3ccc(C)cc3C(c3ccccc3)N2CC(=O)NN)cc1` (stereo not shown) here?
Answer: The value was -23.2%.

Question: With `CCc1ccc2[nH]c(=O)c(CN(CCCN3CCOCC3)C(=O)Nc3ccccc3)cc2c1` as the molecule, how does the “hERG current change (%, negative = inhibition) at 10uM” value read?
Answer: Its value is -54.2%.

Question: How did the “hERG current change (%, negative = inhibition) at 10uM” value turn out when `O=C(c1ccc2c(Cl)c3c(nc2c1)CCCC3)N1CCC(N2CCCCC2)CC1` was run?
Answer: The value was -46%.

Question: How did the “hERG current change (%, negative = inhibition) at 10uM” value turn out when `COc1ccc(N2CCN(C(=O)Cc3ncc(C(F)(F)F)cc3Cl)CC2)cc1` was run?
Answer: Its value is -51.9%.

Question: How did the “hERG current change (%, negative = inhibition) at 10uM” value turn out when `CC(=O)N1CCN(CC(=O)Nc2ccc(C)c(F)c2)CC1.Cl` was run?
Answer: The value was 0.314%.

Question: `CCN(CC)CCNC(=O)c1c(O)c2ccccc2n(Cc2ccccc2)c1=O.Cl` was tested. Which “hERG current change (%, negative = inhibition) at 10uM” value did it give?
Answer: The value was -63%.

Question: For `O=C(c1ccc(Cl)c(S(=O)(=O)N2CCCC2)c1)N1CCCCC1`, which “hERG current change (%, negative = inhibition) at 10uM” value is on record?
Answer: The value was 3.08%.

Question: For `Cn1nnnc1SCc1nc2scc(-c3ccccc3)c2c(=O)[nH]1`, which “hERG current change (%, negative = inhibition) at 10uM” value is on record?
Answer: Its value is -3.59%.

Question: How did the “hERG current change (%, negative = inhibition) at 10uM” value turn out when `COc1ccc(-c2cc(C(=O)NCc3ccco3)c3ccccc3n2)cc1` was run?
Answer: Its value is -5.84%.

Question: How did the “hERG current change (%, negative = inhibition) at 10uM” value turn out when `COc1ccc(Cn2c(C)nc3c(c(=O)c4ccccc4n3C)c2=O)cc1` was run?
Answer: Its value is -44.5%.

Question: `Cc1ccc(C(=O)N2CCN(c3ccc([N+](=O)[O-])c(NCc4cccnc4)c3)CC2)cc1` was tested. Which “hERG current change (%, negative = inhibition) at 10uM” value did it give?
Answer: The value was -59.4%.

Question: Which “hERG current change (%, negative = inhibition) at 10uM” value does the source give for `COc1ccc(Cl)cc1S(=O)(=O)N1CCC(C(=O)NC2CCCC2)CC1` here?
Answer: Its value is -21.2%.

Question: How did the “hERG current change (%, negative = inhibition) at 10uM” value turn out when `Cn1c(=O)[nH]c(=O)c2c1nc(N1CCN(Cc3ccccc3)CC1)n2CCCc1ccccc1` was run?
Answer: Its value is -31.9%.

Question: For `O=S(=O)(c1ccc(Cl)cc1)N1CCN(C2CCCCCC2)CC1`, which “hERG current change (%, negative = inhibition) at 10uM” value is on record?
Answer: The value was -17.3%.

Question: Which “hERG current change (%, negative = inhibition) at 10uM” value does the source give for `Cn1c(SCC(=O)NCc2ccc3c(c2)OCO3)nnc1-c1cccs1` here?
Answer: The value was -17.1%.

Question: Which “hERG current change (%, negative = inhibition) at 10uM” value does the source give for `CN1CCN(C(=O)c2ccccc2NC(=O)c2ccc(C(C)(C)C)cc2)CC1` here?
Answer: The value was -9.21%.

Question: With `O=C1Nc2ccc(Br)cc2C(c2ccc(Cl)cc2)=NC1O` (stereo not shown) as the molecule, how does the “hERG current change (%, negative = inhibition) at 10uM” value read?
Answer: Its value is -56.5%.

Question: How did the “hERG current change (%, negative = inhibition) at 10uM” value turn out when `Cn1c(CCN2CCCCC2)nc2cc(NC(=O)NC3CCCCC3)ccc21` was run?
Answer: Its value is 0.766%.

Question: With `CCOC(=O)C1CCN(C/C=C/c2ccccc2OC)CC1` as the molecule, how does the “hERG current change (%, negative = inhibition) at 10uM” value read?
Answer: The value was -20.5%.

Question: For `O=C(CCCc1nc(-c2ccccc2Cl)no1)NCc1cccnc1`, which “hERG current change (%, negative = inhibition) at 10uM” value is on record?
Answer: The value was -2.1%.

Question: Which “hERG current change (%, negative = inhibition) at 10uM” value does the source give for `CCCn1c(=O)c2c(nc(Br)n2CCC)n(C)c1=O` here?
Answer: Its value is -1.31%.

Question: With `Cc1cc(=O)[nH]c(NN)n1` as the molecule, how does the “hERG current change (%, negative = inhibition) at 10uM” value read?
Answer: The value was 6.39%.

Question: Which “hERG current change (%, negative = inhibition) at 10uM” value does the source give for `O=C(c1ccc(NC2=NC3CS(=O)(=O)CC3S2)cc1)N1CCN(c2ccc(F)cc2)CC1` (stereo not shown) here?
Answer: Its value is 6.4%.

Question: Which “hERG current change (%, negative = inhibition) at 10uM” value does the source give for `O=C(CCNS(=O)(=O)c1ccccc1F)N1CCN(C/C=C/c2ccccc2)CC1` here?
Answer: The value was -47.8%.

Question: How did the “hERG current change (%, negative = inhibition) at 10uM” value turn out when `OCC1(Cc2ccc(Cl)cc2)CCN(CCCc2ccccc2)CC1` was run?
Answer: Its value is -83.9%.

Question: Which “hERG current change (%, negative = inhibition) at 10uM” value does the source give for `CC(=O)N1CCN(c2ccc(NC(=O)c3ccccc3C)cc2)CC1` here?
Answer: Its value is -0.597%.

Question: `O=C(CN1CCCCCC1)N/N=C/c1ccc2ccccc2c1` was tested. Which “hERG current change (%, negative = inhibition) at 10uM” value did it give?
Answer: Its value is -64.6%.

Question: `COc1cccc2cc(C(=O)NCc3ccccc3Br)c(=O)oc12` was tested. Which “hERG current change (%, negative = inhibition) at 10uM” value did it give?
Answer: Its value is 19%.

Question: `CC1CC(C)CN(CCCNC(=O)C2CCCN(c3ncnc4c3nc3n4CCCCC3)C2)C1` (stereo not shown) was tested. Which “hERG current change (%, negative = inhibition) at 10uM” value did it give?
Answer: Its value is -14.1%.

Question: `O=C(NCCn1ccc2ccccc21)c1cccc([N+](=O)[O-])c1` was tested. Which “hERG current change (%, negative = inhibition) at 10uM” value did it give?
Answer: The value was -16.9%.

Question: `O=C(CN1CCN(C(=O)C2CCCO2)CC1)Nc1ccc(Cl)c(Cl)c1` (stereo not shown) was tested. Which “hERG current change (%, negative = inhibition) at 10uM” value did it give?
Answer: The value was -22.5%.

Question: With `O=C(O)CSc1nnc(Cc2ccccc2)n1-c1ccccc1` as the molecule, how does the “hERG current change (%, negative = inhibition) at 10uM” value read?
Answer: Its value is 5.74%.

Question: With `Cc1cc(C)n2ncc(-c3cccc(Br)c3)c2n1` as the molecule, how does the “hERG current change (%, negative = inhibition) at 10uM” value read?
Answer: Its value is 5.79%.

Question: `O=C(Nc1ccccc1N1CCCC1)c1ccco1` was tested. Which “hERG current change (%, negative = inhibition) at 10uM” value did it give?
Answer: Its value is 6.36%.

Question: How did the “hERG current change (%, negative = inhibition) at 10uM” value turn out when `CCC1=NN(C(=O)Cc2ccc(OC)cc2)C(O)(C(F)(F)F)C1` (stereo not shown) was run?
Answer: The value was -6.51%.

Question: With `O=C(COc1ccc(Br)cc1)N1CCN(c2ncccn2)CC1` as the molecule, how does the “hERG current change (%, negative = inhibition) at 10uM” value read?
Answer: The value was -83.7%.

Question: `CC1CCCN(C(=O)c2ccccc2OC2CCN(S(C)(=O)=O)CC2)C1` (stereo not shown) was tested. Which “hERG current change (%, negative = inhibition) at 10uM” value did it give?
Answer: The value was 11.1%.

Question: With `O=C(NNC(=O)c1cccs1)c1ccc(Cl)c([N+](=O)[O-])c1` as the molecule, how does the “hERG current change (%, negative = inhibition) at 10uM” value read?
Answer: Its value is -6.26%.

Question: `COc1cc(C(=O)NCc2nnc(SCC(=O)NCc3ccccc3)o2)cc(OC)c1OC` was tested. Which “hERG current change (%, negative = inhibition) at 10uM” value did it give?
Answer: Its value is 17.6%.

From publication PMC4336329 (PLoS ONE, 2015)
